For part of these data: Measured potencies and affinities stand elsewhere.
What was measured:
Parameters in all cases: scale not given: direction of the effect not stated beside the values
[1] = biological target: Protein translocase subunit SecA (Escherichia coli (strain K12)) (UniProt P10408); assay: Assay to Identify E. coli SecA ATPase Inhibitors; type: functional; conditions: 30 µM
[2] = biological target: T1, Ubiquitin-activating enzyme e1, putative (Leishmania donovani (strain BPK282A1)) (UniProt E9BSI1); assay: Leishmania donovani Ubiquitin Activating Enzyme (LdE1); type: functional; conditions: 30 µM
T1 sequence (whole entry): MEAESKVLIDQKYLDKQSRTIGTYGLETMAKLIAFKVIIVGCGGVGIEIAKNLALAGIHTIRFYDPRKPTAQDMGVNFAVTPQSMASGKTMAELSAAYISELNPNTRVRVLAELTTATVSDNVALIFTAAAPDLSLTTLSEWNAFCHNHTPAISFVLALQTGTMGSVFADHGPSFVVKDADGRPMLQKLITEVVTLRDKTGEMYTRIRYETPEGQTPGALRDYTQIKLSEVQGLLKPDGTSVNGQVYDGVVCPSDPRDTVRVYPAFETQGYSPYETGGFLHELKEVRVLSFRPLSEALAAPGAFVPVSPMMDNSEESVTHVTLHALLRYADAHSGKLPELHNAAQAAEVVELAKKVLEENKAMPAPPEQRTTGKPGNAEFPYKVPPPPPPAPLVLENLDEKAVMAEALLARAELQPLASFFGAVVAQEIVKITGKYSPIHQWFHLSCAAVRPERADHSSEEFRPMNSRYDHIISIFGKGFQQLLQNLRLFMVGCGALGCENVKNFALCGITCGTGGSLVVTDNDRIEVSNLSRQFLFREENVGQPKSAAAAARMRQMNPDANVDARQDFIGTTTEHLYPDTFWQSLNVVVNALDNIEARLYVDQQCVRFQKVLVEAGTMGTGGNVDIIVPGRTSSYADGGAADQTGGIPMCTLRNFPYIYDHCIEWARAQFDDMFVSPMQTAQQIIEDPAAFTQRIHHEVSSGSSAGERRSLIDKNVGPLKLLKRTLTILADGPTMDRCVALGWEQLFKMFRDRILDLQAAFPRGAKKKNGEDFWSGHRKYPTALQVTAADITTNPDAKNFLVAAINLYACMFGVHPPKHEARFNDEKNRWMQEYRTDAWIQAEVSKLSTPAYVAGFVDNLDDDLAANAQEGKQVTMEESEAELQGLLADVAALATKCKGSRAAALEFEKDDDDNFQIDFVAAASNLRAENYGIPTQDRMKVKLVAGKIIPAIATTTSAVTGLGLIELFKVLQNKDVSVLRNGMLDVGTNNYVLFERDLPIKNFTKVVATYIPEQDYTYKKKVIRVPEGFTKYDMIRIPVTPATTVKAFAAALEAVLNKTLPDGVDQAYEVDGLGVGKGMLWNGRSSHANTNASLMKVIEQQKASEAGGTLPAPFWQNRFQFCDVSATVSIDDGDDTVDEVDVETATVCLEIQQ

[3] = biological target: AMP-activated protein kinase, AMPK (Homo sapiens) (UniProt P54646+O43741+P54619+Q9UGJ0+Q9Y478+Q13131+Q9UGI9); assay: AMP-dependent Kinase enzyme assay. An in vitro enzyme assay that detects ADP turnover that is directly proportional to AMPK activity. This uses naive AMPK that is activated during the assay with MK-8722; type: functional; conditions: 30 µM
[4] = biological target: Sialic acid-binding Ig-like lectin 9 (Homo sapiens) (UniProt Q9Y336); assay: Hs-Siglec9 ALPHAscreen SOP 20170721; conditions: 10 µM
Sialic acid-binding Ig-like lectin 9 (Homo sapiens), sequence (Q9Y336 whole entry): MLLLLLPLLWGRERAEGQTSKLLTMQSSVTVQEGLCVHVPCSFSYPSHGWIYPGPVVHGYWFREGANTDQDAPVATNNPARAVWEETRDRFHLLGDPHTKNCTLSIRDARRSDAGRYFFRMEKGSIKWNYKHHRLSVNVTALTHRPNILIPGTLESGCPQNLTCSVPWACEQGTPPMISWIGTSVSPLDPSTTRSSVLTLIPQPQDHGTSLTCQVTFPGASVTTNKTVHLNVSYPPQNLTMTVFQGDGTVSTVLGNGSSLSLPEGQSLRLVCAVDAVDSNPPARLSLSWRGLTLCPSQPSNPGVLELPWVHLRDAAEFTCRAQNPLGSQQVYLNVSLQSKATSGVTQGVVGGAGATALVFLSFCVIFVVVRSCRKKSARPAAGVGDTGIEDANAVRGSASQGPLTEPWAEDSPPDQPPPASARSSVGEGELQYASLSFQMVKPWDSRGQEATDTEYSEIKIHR

Trypanosoma cruzi = assay: Trypanosoma cruzi phosphomannomutase and mannose-1-phosphate guanylyltransferase assay; type: functional; conditions: 10 µM
[5] = biological target: T2, Arginase-2, mitochondrial (Homo sapiens) (UniProt P78540); assay: in vitro enzyme assay to detect the production of urea directly proportional to the activity of Arginase II; type: functional; conditions: 33.3 µM; also: in the data most compounds retested in dose-response had high values
T2 sequence (whole entry): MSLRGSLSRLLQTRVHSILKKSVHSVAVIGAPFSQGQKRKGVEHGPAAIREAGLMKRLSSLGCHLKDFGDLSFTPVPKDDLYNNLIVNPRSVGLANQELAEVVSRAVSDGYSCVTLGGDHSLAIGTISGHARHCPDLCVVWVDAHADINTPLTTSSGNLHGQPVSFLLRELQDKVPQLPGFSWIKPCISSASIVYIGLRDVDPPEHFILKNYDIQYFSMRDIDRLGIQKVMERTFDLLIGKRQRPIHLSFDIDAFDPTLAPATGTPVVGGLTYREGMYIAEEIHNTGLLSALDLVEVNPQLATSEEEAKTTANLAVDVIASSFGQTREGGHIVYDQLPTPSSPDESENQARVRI

[6] = biological target: T3, Proteasome subunit beta (Trypanosoma cruzi) (UniProt O96673); assay: Trypanosoma cruzi proteasome chymotrypsin-like activity (TcProtChymo) assay.; also: in the data most compounds retested in dose-response had high values; type: functional; conditions: 9.37 µM
T3 sequence (whole entry): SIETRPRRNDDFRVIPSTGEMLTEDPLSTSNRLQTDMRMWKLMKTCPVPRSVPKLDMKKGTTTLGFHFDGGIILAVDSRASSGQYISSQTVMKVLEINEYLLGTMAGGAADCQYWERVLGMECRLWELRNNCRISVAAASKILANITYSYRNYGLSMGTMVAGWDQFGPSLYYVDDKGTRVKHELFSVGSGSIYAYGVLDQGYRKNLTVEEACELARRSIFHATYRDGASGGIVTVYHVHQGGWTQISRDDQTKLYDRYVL

Homo sapiens = species: Homo sapiens; assay: To identify inhibition of the IFN signalling (Jak-Stat) pathway via expression of an eGFP reporter gene under the control of an IFN-stimulated response element (ISRE) containing MxA promoter.; type: functional; conditions: 30 µM
[7] = biological target: T4, Tyrosyl-tRNA synthetase, putative (Trypanosoma cruzi (strain CL Brener)) (UniProt Q4DSP6); assay: Trypanosoma cruzi tyrosyl tRNA synthetase (TcYRS) _High Tyrosine SOP; type: functional; conditions: 30 µM; also: in the data most compounds retested in dose-response had high values
T4 sequence (whole entry): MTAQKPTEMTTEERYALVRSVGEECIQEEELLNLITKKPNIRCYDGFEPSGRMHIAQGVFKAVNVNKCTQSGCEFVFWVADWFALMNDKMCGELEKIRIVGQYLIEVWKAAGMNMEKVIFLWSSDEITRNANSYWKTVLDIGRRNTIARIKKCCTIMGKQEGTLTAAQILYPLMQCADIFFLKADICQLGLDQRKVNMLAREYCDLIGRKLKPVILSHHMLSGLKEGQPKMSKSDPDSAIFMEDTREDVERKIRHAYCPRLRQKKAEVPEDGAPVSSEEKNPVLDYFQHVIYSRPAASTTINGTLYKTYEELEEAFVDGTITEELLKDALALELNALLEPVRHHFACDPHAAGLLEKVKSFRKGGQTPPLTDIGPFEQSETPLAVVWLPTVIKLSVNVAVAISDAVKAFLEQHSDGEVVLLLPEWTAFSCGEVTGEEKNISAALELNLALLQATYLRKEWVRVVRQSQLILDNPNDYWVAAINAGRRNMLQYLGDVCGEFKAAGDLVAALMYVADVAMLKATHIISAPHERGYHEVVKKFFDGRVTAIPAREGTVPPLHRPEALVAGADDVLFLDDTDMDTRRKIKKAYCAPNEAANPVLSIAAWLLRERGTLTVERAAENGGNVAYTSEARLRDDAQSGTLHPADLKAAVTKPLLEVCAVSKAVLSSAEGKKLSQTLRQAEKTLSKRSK

[8] = biological target: T4, Tyrosyl-tRNA synthetase, putative (Trypanosoma cruzi (strain CL Brener)); assay: Trypanosoma cruzi tyrosyl tRNA synthetase (TcYRS) SOP; type: functional; conditions: 30 µM
[9] = biological target: Chromo domain-containing protein 1 (Saccharomyces cerevisiae (strain ATCC 204508 / S288c) (Baker's yeast)) (UniProt P32657); assay: ScCHD-1 Enzyme Inhibition Assay; type: functional; conditions: 30 µM; also: in the data most compounds retested in dose-response had high values
Chromo domain-containing protein 1 (Saccharomyces cerevisiae (strain ATCC 204508 / S288c) (Baker's yeast)), sequence (P32657 whole entry, the tested form may be a part): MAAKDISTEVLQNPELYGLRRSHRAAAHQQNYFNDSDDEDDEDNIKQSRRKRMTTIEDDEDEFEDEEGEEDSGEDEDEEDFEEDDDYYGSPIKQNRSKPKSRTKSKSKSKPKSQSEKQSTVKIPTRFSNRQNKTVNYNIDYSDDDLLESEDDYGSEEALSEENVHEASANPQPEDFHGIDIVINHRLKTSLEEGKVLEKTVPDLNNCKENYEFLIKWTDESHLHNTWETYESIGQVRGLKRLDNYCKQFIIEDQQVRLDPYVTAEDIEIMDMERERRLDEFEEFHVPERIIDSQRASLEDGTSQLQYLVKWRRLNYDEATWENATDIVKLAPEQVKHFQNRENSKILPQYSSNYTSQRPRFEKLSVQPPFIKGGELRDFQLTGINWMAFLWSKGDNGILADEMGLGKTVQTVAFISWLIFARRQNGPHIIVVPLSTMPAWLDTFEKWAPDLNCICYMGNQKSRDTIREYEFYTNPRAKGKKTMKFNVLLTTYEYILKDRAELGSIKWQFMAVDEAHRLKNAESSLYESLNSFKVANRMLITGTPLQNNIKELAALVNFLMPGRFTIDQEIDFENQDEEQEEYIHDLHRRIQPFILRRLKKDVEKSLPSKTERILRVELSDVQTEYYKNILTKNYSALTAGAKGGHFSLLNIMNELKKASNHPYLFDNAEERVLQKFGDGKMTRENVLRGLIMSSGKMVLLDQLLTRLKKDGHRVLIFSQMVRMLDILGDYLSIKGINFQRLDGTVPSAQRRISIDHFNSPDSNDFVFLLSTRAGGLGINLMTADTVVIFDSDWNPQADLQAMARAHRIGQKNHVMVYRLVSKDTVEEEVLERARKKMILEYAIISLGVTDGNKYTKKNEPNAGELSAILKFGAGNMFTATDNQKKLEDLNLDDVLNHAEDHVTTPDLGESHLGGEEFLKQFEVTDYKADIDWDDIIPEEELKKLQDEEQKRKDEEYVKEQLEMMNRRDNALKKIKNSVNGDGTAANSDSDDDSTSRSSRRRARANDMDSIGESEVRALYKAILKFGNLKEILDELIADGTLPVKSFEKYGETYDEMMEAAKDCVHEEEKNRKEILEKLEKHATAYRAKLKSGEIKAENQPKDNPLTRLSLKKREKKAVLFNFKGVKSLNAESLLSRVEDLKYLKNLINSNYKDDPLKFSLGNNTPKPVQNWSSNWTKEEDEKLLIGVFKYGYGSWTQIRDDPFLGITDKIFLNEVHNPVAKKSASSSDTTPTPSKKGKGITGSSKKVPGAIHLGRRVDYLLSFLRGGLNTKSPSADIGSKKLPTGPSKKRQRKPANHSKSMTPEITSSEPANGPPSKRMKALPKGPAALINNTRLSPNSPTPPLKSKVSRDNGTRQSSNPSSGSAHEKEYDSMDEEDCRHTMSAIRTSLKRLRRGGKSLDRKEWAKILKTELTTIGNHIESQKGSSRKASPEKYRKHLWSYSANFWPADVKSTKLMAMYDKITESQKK

Protein translocase subunit SecA (Escherichia coli (strain K12)), sequence (P10408 whole entry): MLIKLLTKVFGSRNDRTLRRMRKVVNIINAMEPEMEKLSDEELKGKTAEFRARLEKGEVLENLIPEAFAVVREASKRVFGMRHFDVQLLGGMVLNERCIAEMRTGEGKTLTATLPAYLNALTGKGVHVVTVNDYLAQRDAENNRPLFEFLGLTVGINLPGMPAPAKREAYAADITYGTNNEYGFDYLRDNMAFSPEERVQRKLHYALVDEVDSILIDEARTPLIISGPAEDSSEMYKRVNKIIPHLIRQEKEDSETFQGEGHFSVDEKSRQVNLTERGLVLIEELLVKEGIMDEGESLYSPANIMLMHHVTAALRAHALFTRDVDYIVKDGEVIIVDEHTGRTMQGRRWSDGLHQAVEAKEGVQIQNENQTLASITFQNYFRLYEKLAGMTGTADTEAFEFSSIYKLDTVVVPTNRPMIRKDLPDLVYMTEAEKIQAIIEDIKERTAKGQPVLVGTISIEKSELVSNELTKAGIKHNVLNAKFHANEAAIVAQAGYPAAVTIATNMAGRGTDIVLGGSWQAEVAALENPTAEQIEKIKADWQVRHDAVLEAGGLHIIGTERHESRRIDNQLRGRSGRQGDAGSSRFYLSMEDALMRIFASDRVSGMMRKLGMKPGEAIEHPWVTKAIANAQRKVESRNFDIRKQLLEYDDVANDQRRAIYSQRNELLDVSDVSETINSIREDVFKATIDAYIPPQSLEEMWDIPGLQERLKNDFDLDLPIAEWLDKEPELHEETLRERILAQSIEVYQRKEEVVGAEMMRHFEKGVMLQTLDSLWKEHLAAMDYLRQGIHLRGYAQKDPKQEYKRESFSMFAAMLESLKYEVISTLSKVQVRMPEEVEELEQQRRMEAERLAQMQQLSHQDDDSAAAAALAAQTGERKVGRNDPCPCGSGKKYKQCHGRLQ

SMILES	Percent Effect [1] [%]	Percent Effect [2] [%]	Percent Effect [3] [%]	Percent Effect [4] [%]	Percent Effect (Trypanosoma cruzi) [%]	Percent Effect [5] [%]	Percent Effect [6] [%]	Percent Effect (Homo sapiens) [%]	Percent Effect [7] [%]	Percent Effect [8] [%]	Percent Effect [9] [%]
O=C1NCCN1C1CCCN(Cc2nnc(-c3ccc(F)cc3)o2)C1 (stereo unspecified)	-1.01	2.7	-4.34	16.6	6.04	2.03	9.7	-7.13	3.96	15.8	-2.67
COCc1noc(-c2ccc(N(C)Cc3cc(C)no3)nc2)n1	-1.27	0	-1.25	9.06	5.79	10.9	6.9	17.1	5.82	7.32	-6.04
COc1cccn(CC(=O)N(C)CCOc2cc(C)cc(C)c2)c1=O	-5.42	8.22	-63.8	11.9	2.98	-12.8	15.2	-0.398	-2.08	3.7	-0.823
Cc1ccc(N2CCCC(NCC(=O)NCC3CC3)C2)nn1 (stereo unspecified)	-4.97	6.33	-6.37	2.61	1.13	-1.94	15.8	-5.61	7.29	15.2	-25.7
O=C(Cn1cc(C(=O)O)ccc1=O)NCc1ccc(F)c(Cl)c1	-2.28	9.33	-1.08	-0.406	4.91	-6.87	11.7	27	4.23	12.8	-7.6
O=C(CN1CCC(N2CCNC2=O)CC1)NCC(F)(F)F	-3.52	17.7	-4.25	3.47	-2.36	4.56	5	9.87	5.42	13.9	-4.76
CC(=O)Nc1nc(CN2CCCC2c2cnn(C)c2)cs1 (stereo unspecified)	-7.62	20.2	-9.48	17.6	9.54	-6.46	6.31	-5.41	7.39	21.5	-5.9
CC(=O)NCc1ccc(C(=O)N2CCCC2c2cnn(C)c2)o1 (stereo unspecified)	-4.23	-2.63	-0.621	3.5	-0.467	3.24	6.51	-0.0723	-0.493	-1.24	2.06
O=c1oc(-c2ccc(F)cc2)nn1CN1CCN(C2CCCC2)CC1	-3.25	18.2	2.12	-0.647	-2.25	-3.56	7.6	-3.58	9.71	19.5	-6.38
CCc1nc(C(=O)N2CCN(C)CC2C)nn1-c1ccccc1Cl (stereo unspecified)	-3.02	15.8	15.7	-9.77	-7.19	0.36	8.04	12.9	5.42	11.1	-9.77
Fc1ccc(CN2CCC(c3n[nH]c4nccnc34)CC2)cc1F	-3.35	9.46	4.38	-4.91	0.593	-1.16	19.8	7.61	1.07	6.49	-18.1
CCO[C@@H]1CCN(C(=O)c2ccc[nH]2)[C@@H]1Cc1cnn(C)c1	-3.08	0	17.3	-3.48	-5.91	3.5	2.56	19.4	4.25	3.85	-2.5
O=C(NCC1CC1)[C@H]1CC[C@@H]2[C@@H](CCN2Cc2ccoc2)O1	-9.56	16.2	-3.1	26	4.99	3.23	4.72	-7.7	4.3	6.17	-12.2
Cc1cc2nc(SCC(=O)N3CCOCC3)n(CC(C)C)c(=O)c2[nH]1	2.16	13.2	2.03	-4.31	-4.77	11.8	18.3	-10.6	-1.06	10.4	-2.79
COc1ccc2c(ccn2CCC(=O)O)c1	-6.14	4	-3.9	-8.49	-8.45	-7.22	6.1	21.8	3.17	-5.13	-7.85
CN(C)C(=O)[C@H]1C[C@@H]2CN(S(=O)(=O)Cc3ccccc3)C[C@H]1O2	-2.48	13.3	5.4	-3.98	-1.38	3.96	7.49	-3.98	5.32	11.5	-6.01
OCCN1CCN(Cc2coc(-c3ccc(Cl)cc3)n2)CC1	-2.69	-2.6	3.9	4.43	3	4.27	1.35	-6.89	0	7.32	-3.24
CC(=O)N(C)c1nc(CN2CCCCC2Cn2cncn2)cs1 (stereo unspecified)	-8.24	7.79	-1	0.729	-5.99	-1.42	7.43	27.8	5.83	7.32	-6.12
Cc1cccc(N2Cc3nc(=O)[nH]n3C2=O)c1	1.1	4	3.29	-0.713	-4.52	-9.33	19.6	-0.119	5.29	5.13	-4.23
COc1cccc(OCCNC(=O)CN2CCN(C)CC2C)c1 (stereo unspecified)	-4.33	13.5	-5.8	15	6.59	-2.77	7.54	11.6	3.96	18.3	-8.99
Cc1cn2nc(N3CCCC3CC(C)(C)C)sc2n1 (stereo unspecified)	-5.41	-1.27	7.29	3.5	0.103	2.8	11	15.4	3.12	7.59	-4.52
